Here are results for 40 compounds from PubChem BioAssay (NCI).

Structures are written as SMILES. Compounds without any hit were thinned out: in the full panel of roughly 83,000, 20% have a hit.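 Cells were grown in 96-well plates and exposed to the test compound at a single concentration for 48 hours; results are reported as percent growth, with values below 10 considered active.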 The source made the active and inactive calls.

One experiment relates to NCI-H522 lung. As to the kind of experiment: NCI-60 one-dose screen, 48 h (100 = growth as untreated, 0 = no growth, -100 = all killed). The conditions noted are these: 10 µM unless noted.
Turning to `CC1Cc2c(Cl)ncnc2N(C)c2ccc(F)cc21` (stereo not given), the growth is 89.3% (inactive).

Take `N#CC1=C(N)Oc2c(sc3c(Br)cccc23)C1c1ccc(F)cc1` (stereo not given): the growth is -6.79% (active).

Turning to `COc1ccc(/C(C)=C(/c2ccc(OCCCN(C)C)cc2)c2ccc(OC(=O)Cc3ccccc3)cc2)cc1`, the growth was 57.5% (inactive).

On to `O=C1Nc2ccccc2[C@]12CC(c1ccccc1)=NN2`, for which the growth is 39.4% (inactive).

For the compound `CN(CCOc1ccc(C#N)cc1)CCOc1ccc(C#N)cc1`, the growth was 86.6% (inactive).

As for `Cc1ccc(Sc2nnc(/N=C3\C(=O)Nc4ccccc43)s2)cc1`, the growth was 94.6% (inactive).

As to `Cn1cc(-c2nonc2-c2c[nH]c3ccc(Br)cc23)c2cc(Br)ccc21`, the growth was 24.3% (inactive).

Regarding `Cc1ccc(NC(=S)NNC(=S)NNc2ccccc2)cc1C`, the growth was 86.3% (inactive).

As to `COc1ccc(-c2csc(N(C(=O)N3CCN(c4cc5c(cc4F)c(=O)c(C(=O)O)cn5C4CC4)CC3)c3ccccc3)n2)cc1`, the growth was -21.8% (active).

Turning to `O=[N+]([O-])c1ccc(N/N=C(/C(=N/Nc2ccc([N+](=O)[O-])cc2)c2ccccc2)c2ccccc2)cc1`, the growth was 50.8% (inactive).

Take `CCCCCCCCn1ccc2cc(NC(=O)CN3CCN(c4nc(C)cc(Cl)n4)CC3)ccc21`: the growth is 81.5% (inactive).

Turning to `COc1ccc(-c2cc(-c3ccc(Cl)cc3)c(C#N)c(=O)n2CCCCC(=O)Nc2ccccc2N)cc1`, the growth was 48.6% (inactive).

Consider `CCOC(=O)c1c2c(n3ccc(C)cc13)C(=O)c1ccccc1C2=O`, for which the growth was 70.5% (inactive).

Turning to `COc1ccc(-c2nc3c(c(-c4ccccc4)nn3-c3ccccc3)c(-c3ccc(N4CCN(C)CC4)cc3)c2C#N)cc1`, the growth is 94.4% (inactive).

In the case of `Cc1ccc(-n2c(=S)[nH]c3sc4c(c3c2=O)CCC(=O)C4)cc1`, the growth was 10.2% (inactive).

Turning to `COc1cc(-c2cc(-c3ccc(N(C)C)cc3)nc(N3CCC(O)CC3)c2C#N)cc(OC)c1OC`, the growth was -36.3% (active).

On to `O=Cc1ccc([N+](=O)[O-])s1`, for which the growth was 101% (inactive).

With `CC1=NN(c2nc(SCC(=O)Nc3nc4ccc(C)cc4s3)nc(-c3ccccc3)c2C#N)C(=O)C1`, the growth was 91.1% (inactive).

With `O=C(CSc1nc(-c2ccccc2)[nH]c1S(=O)(=O)c1ccccc1)NC1CC1`, the growth is 76.2% (inactive).

In the case of `Nc1ncnc2c1N=C(c1ccc3c(c1)OCO3)CC(c1cccc(Nc3ccnc4cc(Cl)ccc34)c1)N2` (stereo not given), the growth is 58% (inactive).

As to `O=C(CN1C(=O)CCC1=O)Nc1ncc(Cc2ccc(F)cc2)s1`, the growth was 99% (inactive).

In the case of `Cn1cc(-c2csc(-c3ccc(Cl)cc3)n2)c2cccnc21`, the growth was 9.55% [100 µM] (active).

Turning to `CN(Cc1ccc(C(F)(F)F)cc1)CC(O)C(=O)Nc1ccc(Cl)cc1` (stereo not given), the growth was -51.4% (active).

With `CCCCCOc1ccc(C(=O)/C(Br)=C/C(=O)O)cc1`, the growth is 89.2% (inactive).

Turning to `CCN(CC)CCCN1C(=O)c2c(c(C)c3c(oc4cc(O)ccc43)c2C)C1=O`, the growth was 82.6% (inactive).

Take `CCOP(=O)(OCC)c1nc(-c2ccccc2)oc1NCc1cccnc1`: the growth was 92.8% (inactive).

In the case of `O=C(CCC(=O)N/N=C/c1ccccc1O)N/N=C/c1ccccc1O`, the growth is 51.8% (inactive).

`S=C(Nc1ccc(-c2nc(N3CCOCC3)c3cccn3n2)cc1)Nc1cccnc1`: the growth was 4.32% (active).

For the compound `N#Cc1c(N)nnn1Cc1cc(=O)oc2c1ccc1ccccc12`, the growth was 78.1% (inactive).

In the case of `Fc1ccc2[nH]cc(-c3nonc3-c3c[nH]c4ccc(Br)cc34)c2c1`, the growth was -12.1% (active).

Consider `O=Nc1c(-c2c(O)[nH]c3ncccc23)[nH]c2ccccc12`, for which the growth was 47.6% (inactive).

As to `Fc1cccc(CNc2c3ccccc3nc3ccccc23)c1F`, the growth was 53.8% (inactive).

On to `CCn1c(=S)sc2c(Nc3ccc(F)cc3)nc(-c3cccnc3)nc21`, for which the growth was 40.5% (inactive).

Consider `CC(C)(C)n1cc(-c2ccnc(NCCNS(=O)(=O)c3cccc(F)c3)c2)c(-c2ccccc2)n1`, for which the growth is 79.8% (inactive).

For `Cc1cc2c(O)c(-c3cc(Cl)ccc3Cl)c3sc(=O)oc3c2cc1C`, the growth was 26.4% (inactive).

Regarding `Fc1ccc(-c2nn(-c3ccccc3)cc2-c2nc3ccccc3o2)cc1`, the growth is 82.3% (inactive).

`OB(O)c1cccc(-c2nc3ccc4[nH]ncc4c3c3c2CCCC3)c1`: the growth was 62.9% (inactive).

Consider `O=C(CSc1nc2ccc([N+](=O)[O-])cc2[nH]1)Nc1ccc(F)cc1`, for which the growth is 30.1% (inactive).

In the case of `CNC(=O)c1c(NC(=O)c2ccc(C(F)(F)F)cc2)sc2c1CCC(=O)C2`, the growth is -26.1% (active).

Regarding `N#Cc1cccc(NC(=O)c2oc3ccccc3c2-c2cnn(-c3ccccc3)c2)c1`, the growth is 59% [50 µM] (inactive).

The next experiment deals with A549/ATCC NSCLC. The experiment is described as above. The conditions noted are these: 10 µM unless noted.
Regarding `CC1Cc2c(Cl)ncnc2N(C)c2ccc(F)cc21` (stereo not given), the growth was 70% (inactive).

As for `N#CC1=C(N)Oc2c(sc3c(Br)cccc23)C1c1ccc(F)cc1` (stereo not given), the growth was 24.1% (inactive).

As for `COc1ccc(/C(C)=C(/c2ccc(OCCCN(C)C)cc2)c2ccc(OC(=O)Cc3ccccc3)cc2)cc1`, the growth was 58.4% (inactive).

As to `O=C1Nc2ccccc2[C@]12CC(c1ccccc1)=NN2`, the growth is 44.3% (inactive).

For the compound `CN(CCOc1ccc(C#N)cc1)CCOc1ccc(C#N)cc1`, the growth is 60.2% (inactive).

With `Cc1ccc(Sc2nnc(/N=C3\C(=O)Nc4ccccc43)s2)cc1`, the growth is 92.1% (inactive).

In the case of `Cn1cc(-c2nonc2-c2c[nH]c3ccc(Br)cc23)c2cc(Br)ccc21`, the growth is 30.8% (inactive).

Consider `Cc1ccc(NC(=S)NNC(=S)NNc2ccccc2)cc1C`, for which the growth is 101% (inactive).

As to `COc1ccc(-c2csc(N(C(=O)N3CCN(c4cc5c(cc4F)c(=O)c(C(=O)O)cn5C4CC4)CC3)c3ccccc3)n2)cc1`, the growth is 13.6% (inactive).

With `O=[N+]([O-])c1ccc(N/N=C(/C(=N/Nc2ccc([N+](=O)[O-])cc2)c2ccccc2)c2ccccc2)cc1`, the growth is 90.9% (inactive).

With `CCCCCCCCn1ccc2cc(NC(=O)CN3CCN(c4nc(C)cc(Cl)n4)CC3)ccc21`, the growth was 96.3% (inactive).

As for `COc1ccc(-c2cc(-c3ccc(Cl)cc3)c(C#N)c(=O)n2CCCCC(=O)Nc2ccccc2N)cc1`, the growth was 43.8% (inactive).

As to `CCOC(=O)c1c2c(n3ccc(C)cc13)C(=O)c1ccccc1C2=O`, the growth was 62.5% (inactive).

In the case of `COc1ccc(-c2nc3c(c(-c4ccccc4)nn3-c3ccccc3)c(-c3ccc(N4CCN(C)CC4)cc3)c2C#N)cc1`, the growth is 89.3% (inactive).

For the compound `Cc1ccc(-n2c(=S)[nH]c3sc4c(c3c2=O)CCC(=O)C4)cc1`, the growth was 51.8% (inactive).

With `COc1cc(-c2cc(-c3ccc(N(C)C)cc3)nc(N3CCC(O)CC3)c2C#N)cc(OC)c1OC`, the growth is 11.5% (inactive).

Regarding `O=Cc1ccc([N+](=O)[O-])s1`, the growth was 95.2% (inactive).

With `CC1=NN(c2nc(SCC(=O)Nc3nc4ccc(C)cc4s3)nc(-c3ccccc3)c2C#N)C(=O)C1`, the growth is 107% (inactive).

For `O=C(CSc1nc(-c2ccccc2)[nH]c1S(=O)(=O)c1ccccc1)NC1CC1`, the growth was 42.1% (inactive).

For `Nc1ncnc2c1N=C(c1ccc3c(c1)OCO3)CC(c1cccc(Nc3ccnc4cc(Cl)ccc34)c1)N2` (stereo not given), the growth was 67.2% (inactive).

Consider `O=C(CN1C(=O)CCC1=O)Nc1ncc(Cc2ccc(F)cc2)s1`, for which the growth was 108% (inactive).

On to `Cn1cc(-c2csc(-c3ccc(Cl)cc3)n2)c2cccnc21`, for which the growth was 9.96% [100 µM] (active).

For `CN(Cc1ccc(C(F)(F)F)cc1)CC(O)C(=O)Nc1ccc(Cl)cc1` (stereo not given), the growth was 19.6% (inactive).

Regarding `CCCCCOc1ccc(C(=O)/C(Br)=C/C(=O)O)cc1`, the growth was 104% (inactive).

With `CCN(CC)CCCN1C(=O)c2c(c(C)c3c(oc4cc(O)ccc43)c2C)C1=O`, the growth was -74% (active).

Take `CCOP(=O)(OCC)c1nc(-c2ccccc2)oc1NCc1cccnc1`: the growth was 104% (inactive).

For `O=C(CCC(=O)N/N=C/c1ccccc1O)N/N=C/c1ccccc1O`, the growth is 62.6% (inactive).

As for `S=C(Nc1ccc(-c2nc(N3CCOCC3)c3cccn3n2)cc1)Nc1cccnc1`, the growth was 24.1% (inactive).

As for `N#Cc1c(N)nnn1Cc1cc(=O)oc2c1ccc1ccccc12`, the growth is 91.1% (inactive).

`Fc1ccc2[nH]cc(-c3nonc3-c3c[nH]c4ccc(Br)cc34)c2c1`: the growth is 19.5% (inactive).

For `O=Nc1c(-c2c(O)[nH]c3ncccc23)[nH]c2ccccc12`, the growth is 46.6% (inactive).

Take `Fc1cccc(CNc2c3ccccc3nc3ccccc23)c1F`: the growth is 56.7% (inactive).

Take `CCn1c(=S)sc2c(Nc3ccc(F)cc3)nc(-c3cccnc3)nc21`: the growth is 48.7% (inactive).

Regarding `CC(C)(C)n1cc(-c2ccnc(NCCNS(=O)(=O)c3cccc(F)c3)c2)c(-c2ccccc2)n1`, the growth was 79.9% (inactive).

Consider `Cc1cc2c(O)c(-c3cc(Cl)ccc3Cl)c3sc(=O)oc3c2cc1C`, for which the growth was 60.2% (inactive).

As for `Fc1ccc(-c2nn(-c3ccccc3)cc2-c2nc3ccccc3o2)cc1`, the growth is 55.3% (inactive).

For `OB(O)c1cccc(-c2nc3ccc4[nH]ncc4c3c3c2CCCC3)c1`, the growth is 41.8% (inactive).

As for `O=C(CSc1nc2ccc([N+](=O)[O-])cc2[nH]1)Nc1ccc(F)cc1`, the growth was 58.2% (inactive).

For `CNC(=O)c1c(NC(=O)c2ccc(C(F)(F)F)cc2)sc2c1CCC(=O)C2`, the growth was 13.7% (inactive).

As to `N#Cc1cccc(NC(=O)c2oc3ccccc3c2-c2cnn(-c3ccccc3)c2)c1`, the growth is 81.4% [50 µM] (inactive).
